About 10,000 (3%) of roughly 330,000 compounds were called active. For the sample, actives were picked, then their nearest neighbours and some compounds at random. Values without a mark were called inactive.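 The calls were made as follows: active = inhibition of at least 50% at 8 µM in the primary screen; inactive = the rest.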
Target: Protein Mdm4 (Homo sapiens) + E3 ubiquitin-protein ligase Mdm2 (Homo sapiens) (UniProt O15151+Q00987)
Assay: disruptors of Mdm2/MdmX RING complex – cell-based, luminescence, split luciferase, SaOS-2, uHTS, primary screen (AID 485346)
Conditions: SaOS-2 split-luciferase Mdm2/MdmX complementation, at 8 µM, active compounds read high

Protein Mdm4 (Homo sapiens) + E3 ubiquitin-protein ligase Mdm2 (Homo sapiens), sequence (O15151 whole entry, looked up): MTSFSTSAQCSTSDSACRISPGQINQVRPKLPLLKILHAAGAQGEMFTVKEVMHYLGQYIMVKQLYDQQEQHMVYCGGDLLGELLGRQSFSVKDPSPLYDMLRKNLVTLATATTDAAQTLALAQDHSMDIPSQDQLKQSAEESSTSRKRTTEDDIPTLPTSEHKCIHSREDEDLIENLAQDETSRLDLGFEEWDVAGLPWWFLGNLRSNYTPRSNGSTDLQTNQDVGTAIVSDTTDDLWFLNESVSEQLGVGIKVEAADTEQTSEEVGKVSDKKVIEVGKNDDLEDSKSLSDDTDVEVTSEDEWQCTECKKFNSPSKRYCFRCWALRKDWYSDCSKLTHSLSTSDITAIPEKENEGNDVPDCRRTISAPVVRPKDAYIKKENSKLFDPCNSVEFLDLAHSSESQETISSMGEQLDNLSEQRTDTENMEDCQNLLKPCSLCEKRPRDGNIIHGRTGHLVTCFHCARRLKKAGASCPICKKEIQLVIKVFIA
Protein Mdm4 (Homo sapiens) + E3 ubiquitin-protein ligase Mdm2 (Homo sapiens), sequence (Q00987 whole entry, looked up): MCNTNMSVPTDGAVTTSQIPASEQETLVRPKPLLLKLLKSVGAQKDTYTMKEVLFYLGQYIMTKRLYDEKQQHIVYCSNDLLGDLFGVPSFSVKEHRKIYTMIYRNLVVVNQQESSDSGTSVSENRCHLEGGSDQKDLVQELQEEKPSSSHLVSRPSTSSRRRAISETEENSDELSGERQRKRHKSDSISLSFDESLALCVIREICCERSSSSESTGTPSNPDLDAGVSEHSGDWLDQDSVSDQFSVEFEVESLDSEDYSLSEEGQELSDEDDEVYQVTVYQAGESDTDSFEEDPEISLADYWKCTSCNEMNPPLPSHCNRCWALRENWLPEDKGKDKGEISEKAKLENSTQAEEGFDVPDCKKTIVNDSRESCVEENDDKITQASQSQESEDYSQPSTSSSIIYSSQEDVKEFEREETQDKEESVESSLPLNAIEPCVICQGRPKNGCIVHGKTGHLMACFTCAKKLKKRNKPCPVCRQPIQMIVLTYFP

With Cc1ccc(C)c(N2CCN(C(=O)CCc3nc(-c4cccc(C(F)(F)F)c4)no3)CC2)c1 as the compound, how does the inhibition read?
The inhibition was -17.8%.

How did the inhibition turn out when Cc1cccc(-n2c(C)cc(/C=N/NC(N)=S)c2C)c1 was run?
The inhibition was -13.2%.

How did the inhibition turn out when CN(C)c1ccc(C=NCCc2ccc(S(N)(=O)=O)cc2)cc1 was run?
The inhibition was 5.89%.

C=CCN1C(=O)C(O)(CC(=O)c2ccc(Cl)cc2)c2ccccc21 (centres undefined) was tested. Which inhibition did it give?
Its inhibition is 4.99%.

How did the inhibition turn out when O=C(OCC(=O)N1CCN(C(=O)c2ccco2)CC1)c1c(Cl)cccc1Cl was run?
Its inhibition is 2.03%.

With O=C(CNC(=O)c1ccccc1)Oc1ccc([N+](=O)[O-])cc1 as the compound, how does the inhibition read?
The inhibition was -9.24%.

For N/C(=N\OC(=O)N1c2ccccc2Sc2ccccc21)c1ccc(Br)cc1, which inhibition is on record?
Its inhibition is 53.2% (active).

With O=C(NCC1CCN(Cc2ccccc2Cl)CC1)Nc1cccc(Cl)c1 as the compound, how does the inhibition read?
Its inhibition is 24.2%.

For COCCOC(=O)c1c(C)oc2cc(Br)c(OCC(N)=O)cc12, which inhibition is on record?
The inhibition was 6.08%.

Which inhibition does the source give for Cc1ccc(C(=O)NNC(=O)c2cccs2)cc1 here?
The inhibition was -2.54%.

Which inhibition does the source give for Cc1cccc(NC(=O)c2ccc(S(=O)(=O)N(C)CC3CCCO3)cc2)c1C (centres undefined) here?
Its inhibition is 17.9%.

For Cn1c2ccccc2c(=O)c2c(O)cccc21, which inhibition is on record?
Its inhibition is 5.57%.

For O=C(c1cccs1)N(Cc1cc2ccccc2[nH]c1=O)CC1CCCO1 (centres undefined), which inhibition is on record?
The inhibition was -37.5%.

How did the inhibition turn out when COc1ccc(CC(=O)Nc2ccc(C(=O)NC(C)(C)C)cc2)cc1 was run?
The inhibition was -11.9%.

For CCCCn1ccnc1C(=O)c1cccc(S(=O)(=O)N2c3ccccc3CC2C)c1 (centres undefined), which inhibition is on record?
Its inhibition is 55.3% (active).

For Cc1ccc(-n2nc3c(=O)n(C(C)C(=O)NCc4ccc5c(c4)OCO5)nc(C)c3c2C)cc1 (centres undefined), which inhibition is on record?
The inhibition was 32.4%.

For CCCOc1cccc(C(=O)Nc2nnn(CCC)n2)c1, which inhibition is on record?
Its inhibition is -17.9%.

With CC1CCCCC12NC(=O)N(CC(=O)OCc1c(F)cccc1Cl)C2=O (centres undefined) as the compound, how does the inhibition read?
The inhibition was 2.6%.

How did the inhibition turn out when Cc1ccc2[nH]c(=O)c(CN(CCCN(C)C)C(=O)Nc3cccc(Cl)c3)cc2c1 was run?
The inhibition was 66.9% (active).

For Cc1c(C(=O)NCC(c2ccco2)N2CCCC2)oc2ccc(Cl)cc12 (centres undefined), which inhibition is on record?
Its inhibition is 21%.

COc1ccc(C2=NN(C(=O)c3cccnc3)C(c3ccccc3)C2)cc1 (centres undefined) was tested. Which inhibition did it give?
Its inhibition is 19.9%.

With CCOc1cc(NC(=S)NCCCN(C)C)c(OCC)cc1NC(=O)C1CC1 as the compound, how does the inhibition read?
Its inhibition is 3.9%.

How did the inhibition turn out when COC(=O)c1sccc1NC(=S)Nc1ccc(C)cc1 was run?
The inhibition was -1.32%.

Which inhibition does the source give for O=c1[nH]cccc1-c1nc2ccccc2n1Cc1ccc(Cl)cc1 here?
The inhibition was -9.95%.

For O=C(CNS(=O)(=O)c1cccc(C(F)(F)F)c1)Nc1ccccc1F, which inhibition is on record?
Its inhibition is -4.5%.

CCc1ccc(-n2c(SCc3cc(=O)n4cc(Br)ccc4n3)nc3[nH]ncc3c2=O)cc1 was tested. Which inhibition did it give?
The inhibition was 41.3%.

For CC1(C(=O)OCC(=O)Nc2ncc(Cl)cc2Cl)CC1(Cl)Cl (centres undefined), which inhibition is on record?
Its inhibition is -3.51%.

Cc1c(NC(=O)CSc2nnc(-c3cccnc3)n2N)c(=O)n(-c2ccccc2)n1C was tested. Which inhibition did it give?
The inhibition was -18.9%.

CCCCNC(=O)C(C)N(CCN(C)C)C(=O)CCCCCN1C(=O)NC(c2ccc(Cl)cc2)C(C(=O)OCc2ccccc2)=C1C (centres undefined) was tested. Which inhibition did it give?
The inhibition was 97.4% (active).

For Cc1cccc(Nc2nc(-c3ccccc3)cs2)n1, which inhibition is on record?
The inhibition was -222%.

With O=C(Nc1cccc(O)c1)c1ccc(C(=O)c2ccccc2)o1 as the compound, how does the inhibition read?
The inhibition was -23.5%.

For COc1ccc(CN(C)C(=S)Nc2ccc(Cl)cc2Cl)cc1, which inhibition is on record?
The inhibition was 2.13%.

For CC(=NCc1ccco1)c1c(C(F)(F)F)[nH]n(-c2nc3ccccc3s2)c1=O, which inhibition is on record?
Its inhibition is 0.099%.

For CCC1CCCCN1CCCNC(=O)C1CCC(Cn2c(=O)[nH]c3ccccc3c2=O)CC1 (centres undefined), which inhibition is on record?
The inhibition was -28.9%.

With CC(C)(C)CC(C)(C)NCC(O)COCCOc1ccc(Br)cc1 (centres undefined) as the compound, how does the inhibition read?
Its inhibition is 65.4% (active).

CCOC(=O)C1CSC(CC(=O)Nc2ccc(OCC)cc2)C(=O)N1 (centres undefined) was tested. Which inhibition did it give?
Its inhibition is 9.79%.

How did the inhibition turn out when Cc1ccc(CS(=O)(=O)c2ncc(Cl)c(C(=O)Nc3nnc(C)s3)n2)cc1 was run?
The inhibition was 99.7% (active).

Which inhibition does the source give for O=C(Nc1cc(S(=O)(=O)Nc2ccc(Cl)cc2)ccc1O)c1ccc(F)cc1F here?
Its inhibition is 6.95%.

With Cc1ccc(NS(=O)(=O)c2ccc3c(c2)n(C)c(=O)c(=O)n3C)c(C)c1 as the compound, how does the inhibition read?
Its inhibition is -12.6%.

For Oc1ccccc1N1CCN(c2ncnc3sc(-c4ccccc4)cc23)CC1, which inhibition is on record?
Its inhibition is 81.3% (active).

With CSc1nnc(NC(=O)c2nc(S(=O)(=O)Cc3ccc(C)cc3)ncc2Cl)s1 as the compound, how does the inhibition read?
The inhibition was 98.2% (active).

CC(NC(=O)c1ccc(N2CCNCC2)c([N+](=O)[O-])c1)C12CC3CC(CC(C3)C1)C2 (centres undefined) was tested. Which inhibition did it give?
The inhibition was 101% (active).

How did the inhibition turn out when Cc1ccc2nc3c(cc(C(=O)NCCc4ccccc4)c(=N)n3CC3CCCO3)c(=O)n2c1 (centres undefined) was run?
The inhibition was 27.8%.

O=C(COC(=O)c1ccccc1)c1ccc2c(c1)OCCO2 was tested. Which inhibition did it give?
The inhibition was 35.8%.

For COc1ccc(Br)cc1CN(C)C(=O)C1CC(=O)N(C2CCCC2)C1 (centres undefined), which inhibition is on record?
The inhibition was 9.72%.

With CN1C(=O)[C@H]2[C@@H](/C=C/c3ccccc3)N3C(=O)CN(Cc4ccc(-c5ccccc5)cc4)C(=O)[C@@]3(C)[C@H]2C1=O as the compound, how does the inhibition read?
Its inhibition is 22.2%.

Which inhibition does the source give for O=C(O)CCCn1c(=O)c2cccn2c2ccc(F)cc21 here?
The inhibition was 4.87%.

How did the inhibition turn out when O=C(/C=C/c1cccc([N+](=O)[O-])c1)OCC(=O)N1CCOCC1 was run?
Its inhibition is 9.38%.

How did the inhibition turn out when O=C(CN1CCN(c2ccc(F)cc2)CC1)Nc1ccccc1 was run?
The inhibition was 0.1%.

Which inhibition does the source give for COc1ccc2sc(N(CCCN(C)C)C(=O)c3ccc(S(=O)(=O)N(C)C4CCCCC4)cc3)nc2c1 here?
Its inhibition is 19.3%.

COc1cccc(/C=N/NC(=O)c2[nH]nc3c2CCc2ccccc2-3)c1O was tested. Which inhibition did it give?
Its inhibition is 74.6% (active).

With CC(C)c1ccc(-c2noc(C3CCCN(S(C)(=O)=O)C3)n2)cc1 (centres undefined) as the compound, how does the inhibition read?
Its inhibition is 2.01%.

For COc1ccc(Nc2ncnc3ccc(Br)cc23)c(OC)c1, which inhibition is on record?
The inhibition was 76.4% (active).

CCc1ccc(N(CC)c2ncnc3nc[nH]c23)cc1 was tested. Which inhibition did it give?
Its inhibition is 63% (active).

With NNC(=O)c1ccc(COCC(F)(F)C(F)F)cc1 as the compound, how does the inhibition read?
The inhibition was 6.42%.

With COC(=O)c1sc(SC)c(S(=O)(=O)C(C)C)c1N/N=C(\C#N)S(=O)(=O)c1ccccn1 as the compound, how does the inhibition read?
Its inhibition is 9.73%.

CCn1nc(C)c(CNC(=O)C2CCC(=O)N(Cc3cccc(F)c3)C2)c1C (centres undefined) was tested. Which inhibition did it give?
The inhibition was 28.2%.

How did the inhibition turn out when CCn1c(/C=C/Nc2ccccc2)[n+](CC)c2ccc(C(=O)OCC(F)(F)F)cc21 was run?
The inhibition was 50.7% (active).

How did the inhibition turn out when CC1CCCC(NC(=O)c2cc(-c3ccncc3)nc3ccccc23)C1C (centres undefined) was run?
Its inhibition is -4.9%.

With COc1cccc(-c2cc3nc4c(c(N5CCC6(CC5)OCCO6)n3n2)CCCC4)c1 as the compound, how does the inhibition read?
Its inhibition is 22.2%.

With CC(=O)Nc1c2c(nn1-c1cccc(C)c1)CSC2 as the compound, how does the inhibition read?
Its inhibition is 18%.

Which inhibition does the source give for CCOC(=O)c1cnn(Cc2ccccc2Cl)c1N here?
Its inhibition is -23.4%.

C=CCN(CC=C)S(=O)(=O)c1ccc(C(=O)Nc2nc3c(s2)CCc2ccccc2-3)cc1 was tested. Which inhibition did it give?
Its inhibition is 58.5% (active).

With CCOC(=O)c1ccc(NC(=O)c2c(N)n(C)c(=O)[nH]c2=O)cc1 as the compound, how does the inhibition read?
The inhibition was 5.07%.
